# Marburg entry inh – qHTS for inhibitors of binding or entry into cells for Marburg Virus; Marburg virus pseudotyped entry inhibition, cell reporter; Potency, µM (titrated, usually from 37.8 µM), usual class: inhibitors; 1.8% of 300,000 active; AID 540276, 2011; calls by dose curve; tested in HEK293 cells
# Lassa entry inh – qHTS for Inhibitors of binding or entry into cells for Lassa Virus | Lassa virus pseudotype entry inhibition, cell reporter | Potency, µM (doses to about 37.9 µM), usual class: inhibitors | 1.2% of 300,000 active | AID 540256, 2011; calls by dose curve; tested in HEK293 cells; further: nearly all actives have a fitted effect of over 50% in size
# VACV mCherry inh – qHTS for Stage-Specific Inhibitors of Vaccinia Orthopoxvirus: mCherry Reporter Primary qHTS | Potency, µM (series often up to 36.5 µM), usual class: inhibitors | Vaccinia virus mCherry reporter infection, fluorescence | 0.63% of 310,000 active | AID 720579, 2013; calls by dose curve; tested in A549 cells; further: nearly all actives have a fitted effect of over 35% in size
# HCV inh – qHTS Assay for Inhibitors of Hepatitis C Virus (HCV); Huh7.5.1 HCVcc-Cre infection, luciferase reporter, 44 h; Potency, µM (top dose mostly 41.8 µM), usual class: inhibitors; 3.4% of 340,000 active; AID 651820, 2012; active means well fitted inhibition curve with a large enough effect; inconclusive means small, poorly fitted or top-dose-only effect, or another doubt; inactive means no such curve, though single readings can be large or run the other way
#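 Luciferase read-out (15 sec integration) after a 15 min room-temperature substrate step quantifies HCVcc-Cre infection. Cells, 1,000 per well, had compound added 4 h post-plating, then virus at ~0.5 moi, and were cultured 44 h.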
# Vaccinia Venus – qHTS for Stage-Specific Inhibitors of Vaccinia Orthopoxvirus: Venus Reporter Primary qHTS. Potency, µM (highest dose often 36.5 µM), usual class: inhibitors. Vaccinia virus Venus reporter expression, fluorescence. 0.46% of 330,000 active; calls by dose curve; tested in A549 cells; further: nearly all actives have a fitted effect of over 30% in size
# FMDV inh – High Throughput Screening for Foot and Mouth Disease Virus Antivirals. 1.2% of 410,000 active. AID 1159524, 2015. Potency, µM (highest dose often 57.9 µM), usual class: inhibitors. FMDV antiviral cell-based qHTS; calls by dose curve; tested in HEK293T cells; further: read-out not given here; nearly all actives have a fitted effect of over 45% in size
# Numbers stand for hits; . = inactive; ? = inconclusive; / = no result given; ! = a repeat was not active; [ ] = remark or other dose. Hits are enriched below; roughly 5.3% of the tested compounds scored in any of these assays.
SMILES,Marburg entry inh,Lassa entry inh,VACV mCherry inh,HCV inh,Vaccinia Venus,FMDV inh
O=C(CN1C(=O)c2ccccc2S1(=O)=O)c1ccc(O)c(O)c1,?,?,?,.,.,.
COC(=O)[C@@H]1CC[C@H](C)[C@@H](c2ccc(C)cc2)N1C(=O)c1ccc(/C=N/OC[C@H]2O[C@H](c3ccccc3)C=C[C@@H]2Oc2ccc(OC)cc2)cc1,.,/,/,/,/,/
CCOC(=O)CSC1=C(C#N)[C@H](c2ccc(OC)cc2)C2=C(CC(C)(C)CC2=O)N1,.,/,/,/,/,/
Cc1ccc(/C(O)=C2/C(=O)C(=O)N(CCN3CCOCC3)C2c2cccnc2)cc1 (centres undefined),.,.,/,.,/,.
O=C(Nc1ccn(Cc2c(F)c(F)cc(F)c2F)n1)c1ccc(COc2ccccc2Cl)cc1,?,?,.,12.6µM,?,.
CCOC(=O)CSC1=C(C#N)C(=O)NC(c2ccc(OC)c(OC)c2)S1 (centres undefined),.,.,.,.,.,28µM
CCCSc1nnc2c(n1)OC(c1sccc1C)Nc1ccccc1-2 (centres undefined),?,.,.[7.34 µM],/,.[7.34 µM],.
CC(=O)OC[C@H]1O[C@H](CCON=C(C)CCN2CCCc3nc(C)c(C)cc32)C=C[C@H]1OC(C)=O,.,/,/,/,/,/
Fc1ccc(-n2cc(-c3ccccc3)c3c(NC4CCCCC4)ncnc32)cc1,/,.,.,/,.,.
C[C@]12N[C@H](Cc3ccccc31)c1ccccc12,14µM!,.,.,.,.,?
COC(=O)c1ccc(/C=C2\Oc3ccccc3NC2=O)cc1,/,/,/,.,/,.
COc1ccc([N+](=O)[O-])cc1NC(=O)Nc1ccc(OC)c(OC)c1,?,?,?,2.8µM,?,35µM
O=C1c2ccccc2C(=O)N1CCCCc1cn(C[C@H]2CC[C@@H]([C@@H]3CC[C@H](Cn4cc(CCCCN5C(=O)c6ccccc6C5=O)nn4)O3)O2)nn1,/,/,.,?,.,25µM
Cc1cccc(CSc2nnnn2-c2ccccc2)c1,?,10µM,.[1.46 µM],.,.,.
COc1ccc(-c2nsc3c(N4CCCCC4)ncnc23)cc1,?,?,/,.,/,?
Nc1c(N(C(=O)Nc2ccc(Cl)c(Cl)c2)C2CCCC2)c(=O)[nH]c(=O)n1Cc1ccccc1,.,?,.,11µM,.,?
O=C(CN1CCN(C(=O)CNC(=O)c2ccc(-c3ccccc3)cc2)CC1)Nc1ccccc1Cl,/,/,?,/,?,28.2µM
Cn1c(-c2ccccc2)cc2ccccc21,.,.,.,.,.,.
COc1ccc(CNC(=O)c2cc3c(=O)n4ccccc4nc3n(Cc3ccco3)c2=N)cc1,.,/,/,/,/,/
COCCCn1c(=N)c(C(=O)NCc2ccco2)cc2c(=O)n3ccccc3nc21,2.5µM,.,.,/,.,.
COc1cc(OC)c(OC)cc1CN1CCN(Cc2ccc(SC)cc2)CC1,7.3µM,?,/,?,/,.
O=C(CN1CCOCCOCCOCC1)Nc1ccccc1,.,.,.,.,.,/
COc1ccc([N+](=O)[O-])cc1NC(=O)C(C)Sc1nc(-c2ccccc2)cs1 (centres undefined),?,.,.,13µM,.,.
Cc1cccc(N2CCN(S(=O)(=O)c3ccc4c(c3)C(C(C)C)C(=O)N4)CC2)c1C (centres undefined),/,1.3µM,?,/,.,.
CC(C)c1ccc(OCC(=O)N(Cc2cccs2)C2CCS(=O)(=O)C2)cc1 (centres undefined),?,.,.,/,.,?
SMILES,Marburg entry inh,Lassa entry inh,VACV mCherry inh,HCV inh,Vaccinia Venus,FMDV inh
O=[N+]([O-])c1ccc(/C=N/Nc2nc(N3CCCCC3)nc(N3CCCCC3)n2)cc1,/,/,.,?,.,.
CCOC(=O)c1c(C)[nH]c(C)c1S(=O)(=O)N1CCC(C(=O)Nc2ccc(F)cc2F)CC1,/,.,.,/,.,.
COCCNC(=S)N/N=C(\C)c1ccc(Cl)s1,.,.,8.9µM,?,.,.
CCCCC[C@@H]1C=C(C(=O)O)[C@H](c2ccc(F)cc2)N1S(=O)(=O)c1ccc(C)cc1,/,/,.,.,.,.
COc1ccccc1NS(=O)(=O)c1cccc(NC(=O)C2CC(=O)N(Cc3ccccc3)C2)c1 (centres undefined),?,?,.,14µM,.,.
COc1ccc2[nH]c(=O)c(CN(Cc3cccs3)S(=O)(=O)c3cccc4nsnc34)cc2c1,16µM!,?,/,10µM!,/,.
CC(Nc1ncnc2ccccc12)c1ccccc1 (centres undefined),?,?,.,4.5µM,.,?
Cc1ccc(C)c(S(=O)(=O)n2nc(C)c(S(=O)(=O)N3CCCCCC3)c2C)c1,/,.,.,/,.,.

# Screening data (PubChem)
